In all, about 130,000 compounds went through this assay and about 1,200 (0.92%) were called active.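 The calls were made as follows: active = inhibition above the mean plus 3 SD, with well images judged a real hit on visual review (cut at about 60% in these data, passing the limit was not always enough); inconclusive = inhibition over the cutoff but images rejected on review; inactive = inhibition not above the cutoff.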 The sample as a whole holds a higher share of actives than the screen did.
experiment: inhibitors of insulin promoter-driven GFP, primary screen, imaging, TRM-6 cells (human fetal islet line), eGFP reporter, cell count (AID 1273;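 as to normalized cell count: cells exposed to compound for 48 h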); settings: at 2 µM, reporter expression induced with tamoxifen; inhibition: stronger effect = higher value; normalized cell count: measured here: cell count, toxicity

SMILES | inhibition | normalized cell count
Cc1ccc(N/C=C/C(=O)c2ccccc2)cc1C | 7.69% (inactive) | 107%
CN1C(=O)C(CC(=O)Nc2ccccc2)S/C1=N/c1nccs1 (stereo unspecified) | -107% (inactive) | 120%
O=C(O)CSc1nnc(-c2ccc3c(c2)OCO3)n1-c1ccccc1 | 15% (inactive) | 96.8%
CCOC(=O)Cc1ncccc1C(=O)Nc1ccc(OC(F)(F)F)cc1 | 0% (inactive) | 62.2%
C=CCC1(CC=C)CCCN1C(=O)CC1C(=O)NCCN1Cc1ccccc1OC (stereo unspecified) | 20% (inactive) | 91.1%
O=C(Nc1ccc(N2CCN(C(=O)C3CC3)CC2)cc1)c1cccs1 | 36.8% (inactive) | 132%
COC(=O)c1cc(C)sc1NC(=O)CC1Nc2ccccc2NC1=O (stereo unspecified) | 40.5% (inactive) | 145%
COC(=O)C1=C(C)N(C)C(=S)NC1c1cc(OC)ccc1OC (stereo unspecified) | 23.1% (inactive) | 118%
COC(=O)Cn1c(=NC(=O)c2cc(OC)c(OC)c(OC)c2)sc2cc(OC)ccc21 | -14.3% (inactive) | 101%
C/C(=C\C(=O)c1ccccc1)Nc1cccc(O)c1 | -33.3% (inactive) | 193%
Cc1ccc(NC(=O)N2CCC(c3nc4c(nnn4Cc4c(F)cccc4Cl)c(=O)[nH]3)CC2)cc1 | 6.25% (inactive) | 107%
COc1ccc(-c2cn3cccnc3n2)cc1 | 23.5% (inactive) | 80.6%
Cc1cccc(NC(=O)CN2C(=O)c3ccccc3C2=O)c1C | -28.6% (inactive) | 79%
COCC(=O)Nc1cc(C(=O)OC)cc(C(=O)OC)c1 | 12.8% (inactive) | 127%
O=C(CSc1nc2ccccc2[nH]1)c1cccs1 | 42.9% (inactive) | 105%
c1ccc(C2=Nc3cccc4cccc(c34)N2)cc1 | -73.5% (inactive) | 133%
Cc1ccc(O)c(-c2cc(C(=O)NCc3ccccc3)[nH]n2)c1 | 7.14% (inactive) | 81.6%
CC1(C)CC(=O)c2cnc3nc4ccccc4n3c2C1 | 76.2% (active) | 56.3%
COCC(=O)Nc1ccc(Br)cc1 | 73.3% (active) | 43.9%
COc1ccc(S(=O)(=O)Nc2c(C)n(C)n(-c3ccccc3)c2=O)cc1 | 22.7% (inactive) | 104%
C1CC1Cc1noc(CN2CCN(CC3CC3)CC2)n1 | 0% (inactive) | 97.5%
O=[N+]([O-])/C(N=Nc1ccccc1)=N\Nc1ccccc1 | 7.14% (inactive) | 142%

SMILES | inhibition | normalized cell count
OC(c1nnc(-c2ccccc2)o1)c1cccs1 (stereo unspecified) | 75% (active) | 106%
CCCNCc1cc(OCC)c(OCC(=O)Nc2ccccc2)cc1Br | 0% (inactive) | 99%
CCOC(=O)c1ccccc1NC(=O)CSc1nc2ccccc2c(=O)[nH]1 | -83.3% (inactive) | 180%
CCOc1ccc(C(C)=O)cc1COC(=O)c1cnc(Cl)c(Cl)c1 | 83.3% (active) | 144%
CCCC(NC(=O)c1ccccc1)c1nc2ccccc2n1Cc1ccc(C(=O)OC)o1 (stereo unspecified) | -17.5% (inactive) | 206%
CN1CCN(C(=O)CCc2ncc(C(F)(F)F)cc2Cl)CC1 | 9.09% (inactive) | 150%
O=C(c1snnc1-c1ccccc1)N1CCOCC1 | -30.2% (inactive) | 64.9%
CCOC(=O)C1(Cc2cccc(OC)c2)CCN(C(C)CC(C)(C)O)CC1 (stereo unspecified) | -275% (inactive) | 102%
Cc1nc2ccccc2cc1C(=O)N/N=C/c1ccc([N+](=O)[O-])cc1 | 75% (active) | 81%
CCN1CCN(c2ccc(NC(=O)c3cnccn3)cc2)CC1 | -35.7% (inactive) | 74.9%
O=c1[nH]c(CN2CCOCC2)nc2scc(-c3ccccc3)c12 | 25% (inactive) | 148%
COC(=O)Cn1c2ccc(C)cc2c2nc(C)sc21 | 85.7% (active) | 32.4%
Cc1nn(CC#N)c(=O)n1N(C)c1ncc(C(F)(F)F)cc1Cl | 30% (inactive) | 84.4%
C/C(=C\C(=O)c1cccnc1)Nc1ccc(C)c(C)c1 | 85.7% (active) | 74%
CC(C)C(=O)NCc1cc(-c2ccc(Cl)cc2)no1 | 55% (inactive) | 86.2%
C=C(C)Cn1c(C)cc(C)c(S(=O)(=O)c2ccccc2C)c1=O | 78.4% (active) | 40.9%
COc1cc(C(=O)N[C@@H](C)C(=O)NCc2ccco2)cc(OC)c1OC | 33.3% (inactive) | 166%
CC(=O)c1cnc(SCC(=O)O)nc1C | 26.7% (inactive) | 105%
Cc1nc2ccccc2cc1O | 67.9% (active) | 57.9%
Cn1nnnc1SCC(=O)N1CCN(C(c2ccccc2)c2ccccc2)CC1 | -18.9% (inactive) | 68.2%
CNS(=O)(=O)c1ccc(NC(=O)C2CC(=O)N(c3ccc(Cl)cc3)C2)cc1 (stereo unspecified) | 63.6% (inactive) | 32.9%

From PubChem BioAssay AID1273 (Columbia University Molecular Screening Center, 2008)
